Counter-ions that a name gives are not always drawn.
System: U2932 TK216-resistant clone 2
Assay: cell proliferation relative to vehicle (% of vehicle); higher = less growth inhibition
Details: 500 nM; 72 h
Summary of the method: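 Parental U2932 cells (ABC-DLBCL) and two clones made resistant to an ETS-targeting agent by almost a year of repeated exposure were treated for 72 h with 348 targeted inhibitors at 500 nM or 50 nM. MTT was then applied for 4 h, the reaction was stopped with 25% SDS, and absorbance was measured on a Cytation 3. Values express proliferation as percent of proliferating cells compared with DMSO vehicle.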

| SMILES | cell proliferation |
| --- | --- |
| O=C1NC(=O)C(c2ccccc2[N+](=O)[O-])=C1Nc1ccc(O)c(Cl)c1 | 113 |
| C[S+]([O-])c1ccc(-c2nc(-c3ccc(F)cc3)c(-c3ccncc3)[nH]2)cc1 (stereo unspecified) | 101 |
| CCC[C@H](Nc1nc(-c2ccc(NC(=O)NCC)c(OC)c2)ncc1C)c1cccnc1 [CYT997 (Lexibulin)] | 9.29 |
| CC1(C)CNc2cc(NC(=O)c3cccnc3NCc3ccncc3)ccc21 [Motesanib Diphosphate (AMG-706)] | 97.7 |
| Cc1nnc(C(C)C)n1C1C[C@H]2CC[C@@H](C1)N2CC[C@H](NC(=O)C1CCC(F)(F)CC1)c1ccccc1 (stereo in doubt) [Maraviroc] | 99.6 |
| Nc1ccc(C(=O)Nc2cccc(-c3nc(N4CCOCC4)c4oc5ncccc5c4n3)c2)cn1 | 104 |
| CCCC(CCC)C(=O)O [Valproic acid sodium salt (Sodium valproate)] | 101 |
| N#Cc1c(Oc2ccc(F)c(NC(=O)Cc3cccc(C(F)(F)F)c3)c2)ccc2nc(NC(=O)C3CC3)sc12 | 92.8 |
| Oc1ccc(/C=C/c2cc(O)cc(O)c2)cc1 [Resveratrol] | 111 |
| CC1(C)CCC(CN2CCN(c3ccc(C(=O)NS(=O)(=O)c4ccc(NCC5CCOCC5)c([N+](=O)[O-])c4)c(Oc4cnc5[nH]ccc5c4)c3)CC2)=C(c2ccc(Cl)cc2)C1 | 29.9 |
| CO[C@H]1C[C@@H]2CC[C@@H](C)[C@@](O)(O2)C(=O)C(=O)N2CCCC[C@H]2C(=O)O[C@H]([C@H](C)C[C@@H]2CC[C@@H](OP(C)(C)=O)[C@H](OC)C2)CC(=O)[C@H](C)/C=C(\C)[C@@H](O)[C@@H](OC)C(=O)[C@H](C)C[C@H](C)/C=C/C=C/C=C/1C [Ridaforolimus (Deforolimus, MK-8669)] | 64.3 |
